The source of these data is PubChem BioAssay (NCI).

Test systems include DU-145 prostate; K-562 leukemia; MALME-3M melanoma; MDA-MB-231 breast; RXF 393 renal; SF-268 CNS; SF-295 CNS; SF-539 CNS; UACC-257 melanoma; M14 melanoma.
Holding throughout (assay): NCI-60 one-dose screen, 48 h (100 = growth as untreated, 0 = no growth, -100 = all killed)
Conditions in all cases: 10 µM unless noted

Each structure is given as a SMILES string. About 83,000 compounds went through this panel and 20% of them were active in at least one assay; those are over-represented in the sample as a whole.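 Interpretation: 100, growth as untreated; towards 0, rising growth inhibition; 0, no net growth; 0 to -100, cell death. Compounds scoring below 10 were considered active.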 Unmarked numbers belong to inactive results. Active and inactive are the calls of the source.

As to `COc1cc(CNCCCN2C(=O)c3ccc4c5c(ccc(c35)C2=O)C(=O)N(CCCNCc2cc(OC)c(OC)c(OC)c2)C4=O)cc(OC)c1OC`, the growth in the test with DU-145 prostate is -95.6% (active); with K-562 leukemia, 7.69% (active); in the test on MALME-3M melanoma, -87.1% (active); with MDA-MB-231 breast, -17.5% (active); with RXF 393 renal, -95.3% (active); in the test on SF-268 CNS, -31.8% (active). Besides, the growth in the test with SF-295 CNS is -50.3% (active); in the test with SF-539 CNS it was -86.9% (active); in the test on UACC-257 melanoma, -93% (active); with M14 melanoma, -89.8% (active).
As for `O=C1N/C(=C\c2ccccc2)c2ncccc21`, the growth was 106% in the test on DU-145 prostate; 90.7% with K-562 leukemia; 95.2% with MALME-3M melanoma; 94.3% in the test on MDA-MB-231 breast; 127% with RXF 393 renal; 98.6% in the test with SF-268 CNS. Also, the growth with SF-295 CNS was 107%; in the test with SF-539 CNS, 101%; in the test on UACC-257 melanoma it was 100%; in the test with M14 melanoma, 98.5%.
With `O=C(CC(O)c1ccccc1)Nc1ccccn1` (centres undefined), the growth in the test on DU-145 prostate is 104%; with K-562 leukemia, 84.1%; in the test with MALME-3M melanoma, 94.2%; with MDA-MB-231 breast, 104%; in the test on RXF 393 renal, 131%; with SF-268 CNS it was 103%. Besides, the growth was 108% in the test with SF-295 CNS, 97.6% in the test on SF-539 CNS, 94.9% in the test with UACC-257 melanoma and 99.7% in the test with M14 melanoma.
For `Nc1nc(N)c(C=Nc2ccc(Br)cc2)c(Nc2ccc(Br)cc2)n1`, the growth in the test with DU-145 prostate was 107%; in the test on K-562 leukemia, 92.2%; in the test with MALME-3M melanoma it was 119%; in the test with MDA-MB-231 breast, 86.1%; with RXF 393 renal, 78.9%; in the test with SF-268 CNS, 81%. Further, the growth is 83.5% in the test on SF-295 CNS, 101% in the test with SF-539 CNS, 83.1% in the test with UACC-257 melanoma and 97.2% with M14 melanoma.
With `CCCCCCCCCCCCSC1=CC(=O)C=CC1=O`, the growth in the test with DU-145 prostate is 111%; in the test with K-562 leukemia, 75%; in the test with MALME-3M melanoma, 102%; in the test on MDA-MB-231 breast it was 97.2%; in the test with RXF 393 renal, 78%; in the test on SF-268 CNS, 44.6%. Further, the growth in the test with SF-295 CNS is 51.8%; in the test on SF-539 CNS, 27.7%; in the test on UACC-257 melanoma, 73.2%; in the test with M14 melanoma it was 89.5%.
`O=C(NCc1cccnc1)c1ccc([N+](=O)[O-])o1`: the growth in the test on DU-145 prostate is -67.6% (active); with K-562 leukemia it was 22.1%; with MALME-3M melanoma, -61% (active); with MDA-MB-231 breast, 107%; in the test on RXF 393 renal it was -9.05% (active); with SF-268 CNS it was 33%. For the same compound, the growth in the test on SF-295 CNS was 20.8%; with SF-539 CNS, -30.9% (active); with UACC-257 melanoma, -7.66% (active); in the test on M14 melanoma it was -81.2% (active).
`CCCCCCCC/C=C\CCCCCCCCOc1cccc(CC(=O)NCC[N+]2(C)CCCC2)c1`: the growth was 92.7% in the test with DU-145 prostate; 60.2% in the test on K-562 leukemia; 88.9% in the test on MALME-3M melanoma; 81.6% in the test on MDA-MB-231 breast; 13% in the test on RXF 393 renal; 65.5% in the test with SF-268 CNS. Also, the growth in the test on SF-295 CNS is 96.4%; in the test on SF-539 CNS, 98.8%; in the test with UACC-257 melanoma, 98.9%; in the test with M14 melanoma it was 89.2%.
As to `O=C(Nc1ccc(Cl)c(Cl)c1)OCn1ncc2ccc([N+](=O)[O-])cc21`, the growth with DU-145 prostate is 108%; in the test on K-562 leukemia, 88%; with MALME-3M melanoma, 78.5%; in the test with MDA-MB-231 breast it was 75.7%; with RXF 393 renal, 83.2%; in the test on SF-268 CNS, 82.3%. In addition, the growth is 88.4% in the test with SF-295 CNS, 78.1% in the test on SF-539 CNS, 90.2% with UACC-257 melanoma and 94.7% in the test with M14 melanoma.
Consider `COc1cc(-c2nc(SC(C)C)nc(Nc3ccccc3C)c2C#N)cc(OC)c1OC`, for which the growth in the test on DU-145 prostate was 113%; in the test on K-562 leukemia, 98.6%; in the test with MALME-3M melanoma it was 104%; in the test with MDA-MB-231 breast it was 102%; in the test on RXF 393 renal, 120%; in the test on SF-268 CNS, 106%. Further, the growth was 102% in the test with SF-295 CNS, 103% in the test on SF-539 CNS, 113% in the test on UACC-257 melanoma and 104% in the test on M14 melanoma.
In the case of `Cc1ccc(NS(=O)(=O)c2ccc(-c3cnc(C4CC4)o3)cc2)cc1`, the growth is 49.7% in the test with DU-145 prostate; 14.6% with K-562 leukemia; 47.9% with MALME-3M melanoma; 44.7% in the test with MDA-MB-231 breast; 26.5% in the test with RXF 393 renal; 50.1% in the test on SF-268 CNS. For the same compound, the growth in the test on SF-295 CNS was 19.9%; in the test on SF-539 CNS it was 26.7%; with UACC-257 melanoma, 55.1%; in the test on M14 melanoma, 9.71% (active).
As to `CCOC(=O)c1sc(NC(=O)CN2CCC(Cc3ccccc3)CC2)nc1C`, the growth is 102% in the test on DU-145 prostate; 93.9% with K-562 leukemia; 82.4% in the test with MALME-3M melanoma; 119% in the test with MDA-MB-231 breast; 111% in the test on RXF 393 renal; 106% in the test on SF-268 CNS. Besides, the growth is 42.3% in the test with SF-295 CNS, 106% in the test on SF-539 CNS, 127% with UACC-257 melanoma and 101% in the test with M14 melanoma.
In the case of `O=C1/C(=C/c2ccc(Oc3ccccc3)cc2)N=C(c2ccccc2)N1CCc1cccs1`, the growth with DU-145 prostate was 98%; in the test with K-562 leukemia, 84%; in the test with MALME-3M melanoma, 86.1%; in the test on MDA-MB-231 breast, 79.8%; with RXF 393 renal, 92.1%; in the test on SF-268 CNS, 80.8%. Also, the growth is 82.9% in the test with SF-295 CNS, 104% in the test on SF-539 CNS, 99.1% with UACC-257 melanoma and 58.7% in the test with M14 melanoma.
On to `CC(C)(C)[Si](C)(C)OC1[C@@H](COC(=O)NC(=O)CCl)O[C@@H](n2cnc3c(N)ncnc32)[C@H]1O[Si](C)(C)C(C)(C)C` (some centres undefined), for which the growth with DU-145 prostate is 46.2%; in the test with K-562 leukemia, -37.6% (active); with MALME-3M melanoma, -57% (active); in the test on MDA-MB-231 breast, 35.7%; in the test with RXF 393 renal it was 64%; in the test with SF-268 CNS, -19.6% (active). In addition, the growth was 45.7% with SF-295 CNS, 89.8% in the test on SF-539 CNS and 18.4% with M14 melanoma.
Take `ONc1nc(NO)c2[nH]cnc2n1`: the growth with DU-145 prostate is 74.6%; in the test with K-562 leukemia, 23%; in the test with MALME-3M melanoma it was 90.8%; in the test with MDA-MB-231 breast it was 77.4%; in the test with RXF 393 renal, 86.1%; with SF-268 CNS, 58.8%. For the same compound, the growth in the test with SF-295 CNS was 91%; with SF-539 CNS, 103%; in the test with UACC-257 melanoma, 105%; in the test on M14 melanoma, 76.7%.
